In PubChem BioAssay (NCI):
The panel holds about 83,000 compounds, 20% with a hit somewhere; the sample as a whole holds those more often.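 The test compound was applied at a single concentration to cells in 96-well plates for 48 hours, and percent growth was recorded.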 A number with no mark means an inactive call. Active and inactive are the calls of the source. Rule for the calls: active = growth percent below 10; inactive = the rest.

Columns and labels:
Assay in all cases: NCI-60 one-dose screen, 48 h (100 = growth as untreated, 0 = no growth, -100 = all killed)
Details in all cases: 10 µM unless noted
K-562 leukemia = test system: K-562 leukemia
MALME-3M melanoma = test system: MALME-3M melanoma
MDA-MB-231 breast = test system: MDA-MB-231 breast
RXF 393 renal = test system: RXF 393 renal
SF-268 CNS = test system: SF-268 CNS
SF-295 CNS = test system: SF-295 CNS
SF-539 CNS = test system: SF-539 CNS
UACC-257 melanoma = test system: UACC-257 melanoma
M14 melanoma = test system: M14 melanoma
HCT-15 colon = test system: HCT-15 colon

Structure (SMILES)	growth (K-562 leukemia)	growth (MALME-3M melanoma)	growth (MDA-MB-231 breast)	growth (RXF 393 renal)	growth (SF-268 CNS)	growth (SF-295 CNS)	growth (SF-539 CNS)	growth (UACC-257 melanoma)	growth (M14 melanoma)	growth (HCT-15 colon)
COC(=O)C(C)NS(=O)(=O)/N=C1\NC(=O)NC1=C(Cl)Cl (stereo not given)	104%	99%	106%	124%	98.2%	103%	95.7%	99.7%	94.7%	102%
CN1C(=S)N(C)C2C1NN=C1SC(c3ccccc3)=CC(=O)N12 (stereo not given)	57.4%	97.7%	83.3%	97.8%	108%	98%	90.8%	99%	101%	89.5%
COc1ccc(COc2ccc(/C=C3/C(=O)Nc4cc(Cl)ccc43)cc2)cc1	113%	86.6%	91.2%	105%	99.5%	101%	85.8%	106%	97.7%	104%
O=C(CSc1nc2sc3c(c2c(=O)n1-c1ccc(Cl)cc1)CCCC3)N/N=C/c1ccc(F)cc1	45.4%	100%	86.2%	118%	102%	106%	102%	109%	90.5%	73.9%
CCOC(=O)c1sc(NCC(=O)Nc2cccc([N+](=O)[O-])c2)c(C(=O)OCC)c1C	5.97% (active)	-63.7% (active)	-24.5% (active)	-74% (active)	-25% (active)	-77.5% (active)	-35.1% (active)	-6.79% (active)	-73% (active)	2.01% (active)
COc1ccc(-c2nc3ccc(-c4nnc(SCC(=O)Nc5ccc(C(=O)/C=C/c6ccc(Cl)cc6)cc5)o4)cc3[nH]2)cc1OC	92.7%	95.1%	95.2%	106%	106%	98%	83.8%	112%	108%	97.1%
Clc1ccc2oc3c(OCCCn4ccnc4)c4ccccc4nc3c2c1	45.2%	97.9%	65.7%	57.9%	67.7%	54%	65.1%	96.4%	93.6%	40.4%
COc1ccc(NC2=C(Cl)C(=O)C(C)=C(C)C2=O)cc1OC	60%	99.7%	44.9%	108%	93.5%	101%	94.7%	95.1%	95.7%	96.1%
NC(=O)c1c(NC(=O)c2ccc(C3CCCCC3)cc2)sc2c1CCC(=O)C2	3.87% (active)	13.2%	15.6%	-2.51% (active)	33.1%	18.9%	14.9%	12.2%	18%	4.53% (active)
COc1ccc(/C=C2\SC(=Nc3cc(C)on3)NC2=O)cc1	100%	95.9%	106%	102%	104%	95.2%	99.3%	96.7%	92.2%	99.3%
C#Cc1nc(C2=C(C)C(=N\O)/C(=N/O)C2)cs1	94%	94.4%	61.4%	104%	86.1%	101%	93.9%	102%	89.6%	94.5%
COc1ccc2[nH]cc(-c3cc(N)n4nc(-c5c[nH]c6ccc(OC)cc56)cc4n3)c2c1	-35.5% (active)	-68.4% (active)	-12.6% (active)	-50.6% (active)	-30% (active)	25.2%	-89.7% (active)	-21.8% (active)	-78.3% (active)	1.36% (active)
COc1cccc(NC2=CC(=O)C(C)=C(C)C2=O)c1	12.5%	101%	41.4%	55.8%	74.5%	105%	21.7%	54.7%	97%	91.9%
O=C1[C@H]2Cc3c([nH]c4ccccc34)[C@@H](c3ccc(Br)cc3)N2C(=O)CN1C1CCN(Cc2ccccc2)CC1	-28.2% (active)	62.2%	49%	42.7%	37.5%	32.4%	65.4%	53.3%	35.8%	15.8%
CC(C)(O)c1cncc(-c2ccc3ncnc(N4CCc5cc(F)c(Cl)cc54)c3c2)c1	33.6%	16.1%	30.3%	-17% (active)	26.1%	7.56% (active)	4.86% (active)	42.8%	32.2%	14.1%
CC(C)(C)Nc1nc2c(OCCc3ccccc3)cccn2c1-c1ccc(O)cc1	17.4%	62.5%	79.6%	21.2%	91.3%	36%	72.9%	97.9%	63.1%	2.12% (active)
CN(C)c1ccc(-c2c(NC(C)(C)C)nc3c(OCCc4ccccc4)cccn23)cc1	3.1% (active)	12.9%	25.5%	-25.8% (active)	56.6%	-12.7% (active)	17.8%	3.18% (active)	29.7%	0.0072% (active)
Cc1ccc(-c2nc(C(Cl)Cl)nc3cc(-c4ccccc4)nn23)cc1	14.3%	3.13% (active)	12.9%	-63.8% (active)	23.9%	10.3%	34.4%	28.9%	-11.1% (active)	5.49% (active)
COc1cc(/C=C/C(=O)c2cc(OC)c(OC)c(OC)c2)ccc1OCc1ccc(F)cc1	11.7%	67.6%	46.8%	77.7%	58%	54.7%	9.22% (active)	79.8%	71%	16%
NS(=O)(=O)c1cccc(Nc2nc(SCC(=O)c3ccc([N+](=O)[O-])cc3)nc3ccccc23)c1	19.7%	58.6%	55.6%	57%	54.5%	36.8%	52.2%	88.9%	38.5%	34.5%
Cc1cccc2sc(/N=C(\N)C(Br)Br)nc12	4.43% (active)	-53.6% (active)	6.18% (active)	-22.5% (active)	72.4%	29%	8.75% (active)	67.8%	32.6%	-36.5% (active)
C#Cc1nc(C2=C(C)/C(=N/OCc3ccccc3)CC2)cs1	75.5%	-44% (active)	-39.2% (active)	33.6%	0.651% (active)	-84% (active)	-86.5% (active)	84.4%	75.4%	53.4%
C=CCSc1ccc2c(c1)C(N1CCNCC1)=Nc1ccccc1O2	29.3% [8.25 µM]	86.6% [8.25 µM]	77.8% [8.25 µM]	63% [8.25 µM]	74.8% [8.25 µM]	85.1% [8.25 µM]	74.1% [8.25 µM]	83% [8.25 µM]	83.4% [8.25 µM]	85.3% [8.25 µM]
O=C1Nc2ccc(Cl)cc2/C1=C/c1ccc(OCC(=O)c2ccc(Br)cc2)cc1	102%	84.5%	76.2%	114%	94%	99.9%	102%	100%	95.6%	99.2%
COC1CCN(Cc2ccc3c(NNC(=O)c4cnccn4)nc4cc(F)ccc4n23)C1 (stereo not given)	12%	48.6%	19.8%	37.9%	35.8%	21.4%	4.26% (active)	-3.02% (active)	3.22% (active)	28.7%
